# Screen size: about 320,000 compounds; about 2,100 (0.66%) were called active. Not shown: some 53% with an inconclusive outcome. The call rests on the fitted dose curve; in most records, active means well fitted inhibition curve with a large enough effect in the signal ratio, with a control signal flat (not every such curve was filed as active); inconclusive means small, poorly fitted or top-dose-only effect, or effect the other way, or a change in a side signal; inactive means flat fitted curve, though single readings scatter; the % refers to the signal ratio. This excerpt belongs to a sample that is enriched for actives.
# Experiment: qHTS Assay for Lipid Storage Modulators in Drosophila S3 Cells;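 on cell number change: cells counted by Cell Tracker Red CMTPX staining in the red channel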; on lipid storage change, negative = inhibition: on the % scale 0 is the no-effect control and ±100 the full control effect
# Details: BODIPY lipid droplet fluorescence, 18-24 h, cells fed with added oleic acid; cell number change: measured here: cell count max response; series mostly up to 46.1 µM; lipid storage change, negative = inhibition: at the top concentration
# Source text: NIH Molecular Libraries Probe Production Centers Network [MLPCN] NIH Chemical Genomics Center [NCGC] MLPCN Grant: 1 R03 MH085686-01 Assay Submitter (PI): Beller, Mathias; Max-Planck-Institut fur Biophysikalische Chemie NCGC Assay Overview: Storing lipids as a reservoir for energy or the anabolism of elementary metabolites is a common feature of probably all cells and is conserved from bacteria to humans. The universal cellular lipid storage organelle is the so-called lipid storage droplet (LD). Although ubiquitous, LDs share a simple structure composed of a hydrophobic core that harbors the storage lipids, which is shielded by a droplet-specific phospholipid monolayer to which proteins are attached. The current model of LD biogenesis involves an incorporation of the lipid core into the membrane leaflets of the endoplasmic reticulum (ER) followed by a subsequent budding-like maturation of a LD, which ultimately pinches off. Once released, LD volume can increase by localized lipogenesis or fusion of existing droplet. Storage lipids are re-mobilized enzymatically by lipase activity. Lipase regulation in the adipocyte is heavily studied and involves multiple components including catecholamine signaling, the LD-associated proteins Perilipin and comparative gene identification (CGI-58) and at least two lipases named hormone sensitive lipase (HSL) and adipocyte triglyceride lipase (ATGL). LD regulation outside of the adipocyte is poorly understood and only few components are known. However, there is an urgent need to learn more about ectopic fat depots as mislocalized storage of lipids, for example in the liver or muscle, is an eminent health problem associated with insulin resistance or the metabolic syndrome. We developed a laser-scanning cytometer assay to enable 1,536-well screening and combined the results of the small molecules screen with an RNAi database based on lipid storage.
# Triacsin C (Sigma-Aldrich T-4540), an inhibitor of long-chain fatty acyl CoA synthetase that blocks synthesis of triglycerides, was used as a positive control for lipid under-storage. A total of 23 nL of compound solution of different concentrations were transferred to the assay plates using a Kalypsys pin tool equipped with a 1,536-pin array containing 10-nL slotted pins (FP1S10, 0.457-mm diameter, 50.8 mm long; V&P Scientific). One microliter of oleic acid (400 uM) was added, and the plate was lidded with stainless steel rubber gasket lined lids containing pinholes. […] Fluorescence was detected by excitation of the fluorophores with a 488-nm laser on an Acumen Explorer (TTP Lab Tech). The total intensity in channel 2 (500-530 nm) reflected lipid droplet accumulation. Cells were detected using channel 3 (575-640 nm) with 5-um width and 100-um depth filters. The ratio of the number of objects in PMT channel 2 over the number of objects in PMT channel 3 was also calculated. Percent activity was computed relative to an internal control (100% inhibited lipid droplet deposition due to the presence of 20 uM Triacsin C), which was added to 32 wells/plate.
# Potency means the concentration at half of the fitted maximal effect.
Structure (SMILES),"lipid storage change, negative = inhibition",cell number change [%],Potency,outcome
C=CCn1c(O)c(C(CC)=NCCN2CCN(C(=S)NC)CC2)c(=O)[nH]c1=O,-10.6% (inactive),-0.0083,,
CCN(CC)c1nc2c(C)cccn2c(=O)c1C=C1C(=O)NC(=O)NC1=O,2.13% (inactive),3.76,,
Cc1cc(N2CCN(C)CC2)nc2ccccc12,3.1% (inactive),21.8,,
CN1C(=O)/C(=C\c2ccc(N3CCCCCC3)cc2)C(=O)NC1=S,-13.9% (inactive),9.11,,
CC1(C)CC(n2[nH]c(=O)c3c2NC(=O)CSC3c2ccc(F)cc2)CCO1 (configuration not stated),5.29% (inactive),1.16,,
COC(=O)C1=C(c2ccccc2OCc2ccccc2)C[C@@H]2CC[C@H]1N2C(=O)NCc1ccc(OC)cc1,-5.69% (inactive),-4.45,,
COc1cccc2cc(-c3cc(=O)oc4ccc(OC(=O)N(C)C)cc34)oc12,25.5% (inactive),-3.98,,
CCOP(=S)(NN(Cc1ccccc1)C(=O)c1ccccc1)OCC,,-8.12,6.51 µM (active),
Cc1ccc(CN2C(=O)CN=C(c3ccccc3)c3ccccc32)cc1,,11.7,10.3 µM (active),
CC(=O)N(C1=NCCCS1)c1ccc(F)cc1,,-2.11,16.4 µM (active),
CCOC(=O)C(O)(c1ccc(N(CC)S(=O)(=O)c2ccccc2)cc1)C(F)(F)F (configuration not stated),0.698% (inactive),-12.2,,
CCN(CC)S(=O)(=O)c1cc(NC(=O)C(C)N2CC=C(c3ccccc3)CC2)ccc1C (configuration not stated),2.66% (inactive),-3.32,,
COc1ccc(C(=O)C2CCCN(CCO)C2)c(C)c1 (configuration not stated),,-6.32,0.82 µM (active),
CN1CCN(Cc2nc3ccccc3c(=O)[nH]2)CC1,,-23.1,29.1 µM (active),
CC(=O)N(C1=NCCCS1)c1ccc(Cl)cc1,4.02% (inactive),-2.46,,
COC(=O)C1=C(c2ccc(-c3ccccc3)c(F)c2)C[C@@H]2CC[C@H]1N2C(=O)NCCOc1ccccc1Cl,,-24.1,14.6 µM (active),
CN1C2CCC1CC(OC(=O)c1cc(Cl)cc(Cl)c1)C2 (configuration not stated),,,23.1 µM (active),
O=C(c1ccc(Br)cc1)C12CN3CN(CN(C3)C1)C2,2.2% (inactive),8.31,,
O=C(Nc1cccc(Cl)c1)N1C[C@H]2C[C@@H](C1)c1cccc(=O)n1C2,17.1% (inactive),-7.76,,
Cc1cc(OC(C)C(=O)NCC(O)c2ccccc2)c2c3c(c(=O)oc2c1)CCC3 (configuration not stated),,,,inactive
CC(=O)O[C@@H]1[C@H]2CC[C@@H]3[C@]1(C[C@@H](OC(C)=O)[C@@]1(O)C([C@@H]4O[C@@H]4C1(C)C)[C@]3(C)O)C[C@@]2(C)O (some centres not stated),-9.14% (inactive),-2.47,,
CSc1nc(N2CCN(C)CC2)c2ccccc2n1,2.69% (inactive),12,,
CCC12CN3CCN(CC(C3)/C1=N\O)C2,-24.4% (inactive),-11.3,,
CCCCc1nc2ccccc2c(=O)n1-c1ccccc1O,-5.09% (inactive),-9.96,,
COc1cccc(CNC2CN3CCC2CC3)c1OC (configuration not stated),,-7.47,29.1 µM (active),

Structure (SMILES),"lipid storage change, negative = inhibition",cell number change [%],Potency,outcome
O=c1[nH]c(=S)n(C2CC2)c(O)c1C=NCc1cccnc1,-23.1% (inactive),11.1,,
Cc1ccc(NP(=O)(Oc2ccccc2F)Oc2ccccc2F)cc1,-27.5% (inactive),-20.4,,
COC(=O)C1=C(c2ccccc2OCc2ccccc2)C[C@@H]2CC[C@H]1N2C(=O)NCc1ccccc1,,-13.3,,inactive
O=C1Nc2ccc(Br)cc2C(c2ccccc2)=NC1O (configuration not stated),-3.23% (inactive),22.1,,
COC(=O)C1=C(c2ccc(-c3ccccc3)c(F)c2)C[C@@H]2CC[C@H]1N2C(=O)NCC1CC1,4.03% (inactive),-12.8,,
Cc1ccc(-n2c(/C=C/c3ccccn3)nc3ccccc3c2=O)cc1,,27.8,6.51 µM (active),
CN1CCN(CP(=O)(N2CCOCC2)N2CCOCC2)CC1,,,5.8 µM (active),
Cc1cccc(-n2c(-c3ccc([N+](=O)[O-])cc3)nc3ccccc3c2=O)c1,10.9% (inactive),-0.157,,
O=C(COc1ccccc1Cl)N1CCCC(N2CCN(c3ccc(F)cc3)CC2)C1 (configuration not stated),,-2.12,,inactive
CCC(C)n1c(O)c(C=NCCN2CCOCC2)c(=O)[nH]c1=S (configuration not stated),-7.01% (inactive),0.504,,
O=P(O)(O)Oc1ccccc1P(=O)(c1ccccc1)c1ccccc1,-5.41% (inactive),13.5,,
Cc1ccc2[nH]c3c(c2c1)CN(C(=O)CN1C[C@H]2C[C@@H](C1)c1cccc(=O)n1C2)CC3,17.7% (inactive),14.9,,
COc1ccc(-n2c(CN3CCOCC3)nc3ccccc3c2=O)c(OC)c1,-6.32% (inactive),-3.52,,
CNC(=S)N1CCN(CCN=Cc2c(O)n(-c3ccc(C)cc3)c(=S)[nH]c2=O)CC1,-14.2% (inactive),1,,
Cc1ccc(C(=O)N/C(=C\Cl)P(=O)(c2ccccc2)c2ccccc2)cc1,-14.3% (inactive),0.754,,
O=P(Nc1cccc(F)c1)(Oc1ccccc1F)Oc1ccccc1F,-5.33% (inactive),10.8,,
O=c1[nH]c(=O)n(CCC2=CCCCC2)c(O)c1/C=N/N1CCOCC1,-0.237% (inactive),8.55,,
c1ccc(C2CC3CC(c4ccco4)N2O3)cc1 (configuration not stated),6.42% (inactive),2.08,,
COC(=O)C1=C(c2ccc(-c3ccccc3)c(F)c2)C[C@@H]2CC[C@H]1N2C(=O)NC1Cc2ccccc2C1,,-24.5,7.31 µM (active),
Nc1ccccc1C(=O)c1ccccc1,6.34% (inactive),17.1,,
Cn1c(O)c(/C=C2\C=c3ccccc3=NC2=O)c(=O)n(C)c1=O,9.12% (inactive),5.41,,
NC(=O)C1CCN(/C=C2\C(=O)NC(=O)N(Cc3ccco3)C2=O)CC1,-3.16% (inactive),6.38,,
Cc1ccc2c(CN3CC=C(c4ccccc4)CC3)cc(=O)oc2c1C,10% (inactive),0.524,,
Cn1c(O)c(C=NC2CCN(Cc3ccccc3)CC2)c(=O)[nH]c1=O,-10% (inactive),-0.367,,
O=C1N(c2ccccc2)C(c2cccnc2)N2CCCN12 (configuration not stated),-3.46% (inactive),-11.1,,
